Our source for the growth values is PubChem BioAssay (NCI).

The panel holds about 83,000 compounds, 20% with a hit somewhere; the sample as a whole holds those more often.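 Activity criterion: percent growth below 10, measured after cells in 96-well plates were exposed to a single compound concentration for 48 hours.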 Unmarked numbers belong to inactive results. Active and inactive are the calls of the source.

This experiment concerns HL-60(TB) leukemia. The experiment in a line: NCI-60 one-dose screen, 48 h (100 = growth as untreated, 0 = no growth, -100 = all killed). The following applies: 10 µM unless noted.
As for `COc1cc(NC(=O)C2=C(N3CCOCC3)/C(=C/c3ccc(Cl)cc3)CC2)cc(OC)c1OC`, the growth was 21.6%. Next, `COC(=O)c1ccc2[nH]c(O)c(C(=Nc3ccc(N(C)C(=O)CN4CCN(C)CC4)cc3)c3ccc(N)cc3)c2c1`: 110%; `COc1ccc(C2c3ccc4ccccc4c3Oc3ncnc(N)c32)cc1` (stereo not given): 89%. Next, `Cc1ncc(C(=O)Nc2ccc(CN3CCN(C)CC3)c(C(F)(F)F)c2)cc1C#Cc1c(N)ncc2ccccc12`: -51.1% (active). On to `CCCCCCC(CC#N)(CCC)CCCC` (stereo not given), for which the growth is 112%. On to `O=C1/C=C/[C@@H](O)[C@@H]2C[C@@H](O)C[C@H]2/C=C/CCC[C@H](CCc2ccc(NC(=S)Nc3ccc4c(c3)C(=O)OC43c4ccc(O)cc4Oc4cc(O)ccc43)cc2)O1`, for which the growth is 4.65% (active). Take `CC1NC(C)c2ccc3ccccc3c2O1` (stereo not given): the growth was 99.4%. Next, `COC(=O)CCCCCN=Cc1c(O)c(O)c(C(C)C)c2cc(C)c(-c3c(C)cc4c(C(C)C)c(O)c(O)c(C=NCCCCCC(=O)OC)c4c3O)c(O)c12`: 15.4%.

For the compound `COc1cc(/C=C2\C(=O)N(c3c(Cl)cccc3Cl)c3ccccc32)cc(OC)c1O`, the growth was -6.44% (active).

Take `CCc1c(C)[nH]c(=O)c(C(N)=O)c1C#N`: the growth is 102%. In the case of `Cc1ccccc1-c1cc(-c2ccc(Br)s2)[nH]c(=O)c1C#N` it was 82%; in that of `CN1C(=O)N(C)C2(c3ccccc3)n3c(s/c(=C\c4ccccc4)c3=O)=NNC12c1ccccc1` (stereo not given), 90.1%. In the case of `CC(C)=CC/C=C(/C)[C@H]1CC[C@]2(C)[C@@H]1CC[C@@H]1[C@@]3(C)CCCNC(C)(C)[C@@H]3CC[C@]12C` it was -35.8% [100 µM] (active).

With `Clc1ccc(C2=NN(c3ccc(Cl)cc3)C(c3cccc(Nc4ccnc5cc(Cl)ccc45)c3)C2)cc1` (stereo not given), the growth is 102%.

Turning to `O=C(Cc1ccc(/C=C/C(=O)c2nccs2)cc1)Nc1ccccc1`, the growth was 75%.

For the compound `Oc1cc(O)c2c(=S)cc(-c3ccc(Cl)cc3)oc2c1`, the growth was 37.6%. In the case of `Nc1nc(N)c(-c2ccc(Cl)c(Cl)c2)c(CBr)n1` it was 59.5%; in that of `O=C(Nc1ccc(Cl)cc1F)c1cc(F)ccc1O`, -43.8% (active).

Turning to `CCOc1cc(N)ccc1C(=O)NCCCN(CC)CC`, the growth is 70.2%.

On to `Cc1cccc(NC(=O)Nc2ccc(-c3ccc4c(c3)NC(=O)/C4=C\c3ccc[nH]3)cc2)c1`, for which the growth was 75.1%. In the case of `COc1ccc(N2CCN(Cc3cc(C(=O)/C=C/c4c[nH]c5ccccc45)ccc3O)CC2)cc1` it was 99.9%. In the case of `CC(C)c1[nH]nc2c(NCc3ccc(-c4ccccn4)cc3)nc(SCCN(C)C)nc12` it was -16.4% (active); in that of `CC1(C)CC[C@]2(C(=O)O)CC[C@]3(C)C(=CC[C@@H]4[C@@]5(C)Cc6c([nH]c7ccccc67)C(C)(C)[C@@H]5CC[C@]43C)[C@@H]2C1`, 16.2%; in that of `CCOC(=O)C1=C(C)N=c2s/c(=C\c3cc(Cl)ccc3O)c(=O)n2C1c1ccc(OC)cc1` (stereo not given), 98%.

For the compound `CCc1ccc(-c2cn3ccnc3c(-c3ccc4ncn(Cc5ccccc5)c4c3)n2)cc1`, the growth was 60.4%. Next, `CNc1ccc(N)cc1`: 109%. In the case of `Cl/C(=N\Nc1ccccc1)c1ccccc1`, the growth is 101%. In the case of `OCCS` it was 98.4%; in that of `NC(=O)c1cccc(-c2cc(C(N)=O)ccc2Cl)c1`, -22.7% (active); in that of `C=CCn1c(SCC(=O)Nc2ccc(C(=O)/C=C/c3ccc(Cl)cc3)cc2)nnc1-c1ccc(Br)cc1`, 76.2%.

Consider `CCOC(=O)C1C(=O)C(=O)N(C(C)C)C1C(=O)OCC` (stereo not given), for which the growth was 123%. Next, `CCc1cccc(C)c1NC(=O)c1sc2nc3c(cc2c1N)CCCCC3`: -10.5% (active); `Cc1c2cnccc2c(C)c2c1c1cc(C(=O)O)ccc1n2C`: 5.27% (active). In the case of `CC(C)C[C@H](NC(=O)Cn1ccc(Nc2ccccc2)cc1=O)B(O)O` it was 2.13% (active); in that of `O=C(Nc1ccc(-n2ccc3c(NC(=O)c4ccccc4)ncnc32)cc1)Nc1ccc(Cl)c(Cl)c1`, 62.1%; in that of `CCOC(=O)C(=O)C=P(c1ccccc1)(c1ccccc1)c1ccccc1`, 103%. Next, `O=C(Nc1ccc2c(O)cc(S(=O)(=O)O)cc2c1)c1ccc([N+](=O)[O-])cc1`: 75.3%; `CCNCCNc1c(C)c(-c2ccc(C(F)(F)F)cc2)c(C#N)c2nc3ccccc3n12`: 74%. `CCOc1ccc2c(c1)CC[C@@H]1[C@@H]2CC[C@]2(C)[C@@H](O)[C@@H](O)C[C@@H]12`: the growth is 97%. Next, `COc1cc2nc3cc([N+](=O)[O-])ccc3c(Cl)c2cc1OC`: 109%.
